{
  "source": "PubChem BioAssay (NCI)",
  "note": "The panel holds about 83,000 compounds, 20% with a hit somewhere; the sample as a whole holds those more often.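 Step 1: grow cells in 96-well plates. Step 2: add test compound at a single concentration. Step 3: incubate 48 h. Step 4: record percent growth.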 A number with no mark means an inactive call. Activity calls are given as the source filed them. How the source made its calls: active means growth percent below 10; inactive means the rest.",
  "data": [
    {"tested_on": "HL-60(TB) leukemia", "assay": "NCI-60 one-dose screen, 48 h (100 = growth as untreated, 0 = no growth, -100 = all killed)", "details": "10 µM unless noted", "values": [
      {"smiles": "CN(C)CCCNc1c2ccccc2nc2c1oc1ccc(Cl)cc12", "growth": "-1.29% (active)"},
      {"smiles": "CN(C)CCCOc1c2ccc(Cl)cc2nc2c1oc1ccccc12", "growth": "-19.3% (active)"},
      {"smiles": "Cc1ccc(-c2nn(-c3ccccc3)cc2/C=C/C(=O)c2ccc(NC(=O)CCCCCCC(=O)NO)cc2)cc1", "growth": "109%"},
      {"smiles": "C/C(=N\\NC(=S)Nc1ccc(Br)cc1)c1cc2ccccc2oc1=O", "growth": "1.53% (active)"},
      {"smiles": "NS(=O)(=O)c1cccc(Nc2nc(SCC(=O)c3ccc(Br)cc3)nc3ccccc23)c1", "growth": "79.1%"},
      {"smiles": "CC(=O)Nc1ccc(C)c(Nc2cc(-c3ccc(-n4cccn4)cc3)[nH]n2)c1", "growth": "12.8%"},
      {"smiles": "Cc1ccc(OCc2occc2C(=O)N2CCOCC2)cc1", "growth": "107%"},
      {"smiles": "CCCCCCNC(=O)Oc1ccc(/C(=C(/C)c2ccc(OC)cc2)c2ccc(OCCN3CCCC3)cc2)cc1", "growth": "50.7%"},
      {"smiles": "O=C(N/N=C\\c1ccc([N+](=O)[O-])cc1)c1ccc2nc(-c3ccc(Br)cc3)[nH]c2c1", "growth": "1.86% (active)"},
      {"smiles": "O=C(N/N=C/c1cccs1)c1[nH]c2ccc(Br)cc2c1-c1ccccc1", "growth": "-48.3% (active)"},
      {"smiles": "CC1CCN(S(=O)(=O)c2ncsc2-c2ccccc2)CC1", "growth": "72.3%"},
      {"smiles": "O=C(CCn1c[n+](CC(=O)c2ccc(F)cc2)c2ccccc21)Nc1cccc2cccnc12", "growth": "36.7%"},
      {"smiles": "CCCn1cnc2c(c1=N)C(c1ccc(OC)cc1)c1sc3c(CC)cccc3c1O2", "note": "(centres undefined)", "growth": "-12.9% (active)"},
      {"smiles": "COc1cc(/C=N/n2cnc3oc(-c4ccccc4)cc3c2=N)cc(CN2CCOCC2)c1O", "growth": "88.9%"}
    ]}
  ]
}
